# Source: PubChem BioAssay (National Center for Advancing Translational Sciences (NCATS))
# Hits are enriched below; roughly 12% of the tested compounds scored in any of these assays.
# Sfp PPTase inh = qHTS Assay for Inhibitors of Bacillus subtilis Sfp phosphopantetheinyl transferase (PPTase); 4'-phosphopantetheinyl transferase ffp (Bacillus subtilis), Q9F4F7; Biochemical Sfp PPTase activity, qHTS; Potency, µM, for inactives: largest response in the series, negative = inhibition, actives largely listed as inhibitors; hit rate 3.5% among 310,000;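 note: the enzyme is Sfp with the accession as filed and its product quenches rhodamine fluorescence; 0% = enzyme reaction without inhibitor and -100% = no enzyme wells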
#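 With Hepes-Na pH 7.6 buffer containing 10 mM MgCl2, Sfp (15 nM) modified BHQ-2-YbbR (12.5 uM) using rhodamine-CoA (5 uM). Two reads 30 minutes apart at 525/598 nm yielded each well's rate.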
# BAZ2B inh = qHTS Assay for Inhibitors of BAZ2B; Bromodomain adjacent to zinc finger domain protein 2B (Homo sapiens), Q9UIF8; AlphaScreen BAZ2B-H3K14Ac peptide displacement; Potency, µM (series often up to 114 µM), for inactives: top-dose activity change, negative = inhibition, usual class: inhibitors; hit rate 4.4% among 360,000; note: % is set by controls: 0 for no effect and ±100 for the full control effect; nearly all actives have a fitted effect of over 60% in size
#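 Protein-peptide AlphaScreen: BAZ2B 50 nM, b-H3K14Ac 50 nM, 1x PBS pH 7.4 + 0.01% Tween-20. Preincubation 30 min RT; cpd 30 min RT (top 110 uM); beads 20 min RT, light-protected.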
# JMJD2A Tudor inh = qHTS Assay for Inhibitors of JMJD2A-Tudor Domain; hit rate 4.4% among 390,000; Lysine-specific demethylase 4A (Homo sapiens), O75164; Potency, µM (top dose mostly 114 µM), without a hit: top-dose activity change, negative = inhibition, most hits filed as inhibitors; AID 504339, 2011; AlphaScreen JMJD2A-Tudor / H3K4me3 peptide binding; note: % is set by controls: 0 for no effect and ±100 for the full control effect; nearly all actives have a fitted effect of over 50% in size
# Target sequence (O75164 whole entry, looked up, the tested form may be a part): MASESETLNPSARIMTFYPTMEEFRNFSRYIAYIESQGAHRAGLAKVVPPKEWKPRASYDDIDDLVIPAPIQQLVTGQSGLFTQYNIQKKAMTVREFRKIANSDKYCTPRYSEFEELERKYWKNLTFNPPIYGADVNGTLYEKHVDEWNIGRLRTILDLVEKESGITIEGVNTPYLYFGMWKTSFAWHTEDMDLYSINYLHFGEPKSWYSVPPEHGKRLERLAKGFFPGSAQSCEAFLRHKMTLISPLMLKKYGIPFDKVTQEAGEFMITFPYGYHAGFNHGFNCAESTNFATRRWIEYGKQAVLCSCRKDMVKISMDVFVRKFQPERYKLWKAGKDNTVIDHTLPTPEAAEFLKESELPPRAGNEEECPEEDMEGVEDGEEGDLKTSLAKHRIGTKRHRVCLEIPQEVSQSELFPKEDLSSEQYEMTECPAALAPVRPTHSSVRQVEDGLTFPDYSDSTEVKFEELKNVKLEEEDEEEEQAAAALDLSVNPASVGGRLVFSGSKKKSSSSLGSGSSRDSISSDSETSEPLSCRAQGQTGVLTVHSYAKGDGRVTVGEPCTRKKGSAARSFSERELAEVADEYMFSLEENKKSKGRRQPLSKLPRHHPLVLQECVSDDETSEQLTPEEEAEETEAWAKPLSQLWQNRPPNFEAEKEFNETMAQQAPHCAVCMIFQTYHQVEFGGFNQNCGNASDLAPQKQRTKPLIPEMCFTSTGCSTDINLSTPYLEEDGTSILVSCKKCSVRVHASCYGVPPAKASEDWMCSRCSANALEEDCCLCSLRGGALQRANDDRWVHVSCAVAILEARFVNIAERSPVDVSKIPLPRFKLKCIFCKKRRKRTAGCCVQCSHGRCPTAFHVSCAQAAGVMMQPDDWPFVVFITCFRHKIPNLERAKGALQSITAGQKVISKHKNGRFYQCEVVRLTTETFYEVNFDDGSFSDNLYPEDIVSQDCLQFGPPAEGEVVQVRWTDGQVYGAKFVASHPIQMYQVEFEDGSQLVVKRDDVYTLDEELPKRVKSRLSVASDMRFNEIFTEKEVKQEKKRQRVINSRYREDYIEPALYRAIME
# HP1b chromo inh = HTS for Inhibitors of HP1-beta Chromodomain Interactions with Methylated Histone Tails; Chromobox protein homolog 1 (Homo sapiens), P83916; AlphaScreen HP1-beta / biotin-H3K9me3 peptide binding; Potency, µM (top dose mostly 114 µM), for the others: top-dose activity change, negative = inhibition, actives largely listed as inhibitors; hit rate 0.56% among 390,000; AID 540317, 2011; note: nearly all actives have a fitted effect of over 70% in size
#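 AlphaScreen: HP1-beta (50 nM) preformed 30 min with biotin-H3(1-18)K9me3 peptide (50 nM) in PBS pH 7.4, 0.01% Tween-20. Compound added for 30 min at RT, then streptavidin donor/nickel chelate acceptor beads (10 ug/mL) for 30 min.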
# G9a inh = qHTS Assay for Inhibitors of Histone Lysine Methyltransferase G9a; hit rate 8.8% among 350,000; Potency, µM (doses to about 102 µM), for the others: at the highest dose activity, negative = inhibition, most hits filed as inhibitors; Histone-lysine N-methyltransferase EHMT2 (Homo sapiens), Q96KQ7; G9a H3K9 monomethylation, AlphaScreen, 2 h; note: % is set by controls: 0 for no effect and ±100 for the full control effect; nearly all actives have a fitted effect of over 75% in size
#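 Chemiluminescent proximity detection of H3K9 monomethylation, read after 10 min bead incubation in the dark. Reaction: 20 nM G9a, 500 nM biotin-H3K9 peptide, 20 uM SAM cofactor, 2 h, room temperature, following 15 min enzyme-compound preincubation.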
# The depositor's hits bear a star; u = inconclusive; x = not tested or not shown; ! = a repeat was not active; [ ] = remark or other dose. Calls come from the whole dose curve; as a rule, active = well fitted curve in the direction sought with a large enough effect; inconclusive = small, poorly fitted or top-dose-only effect, or another doubt; inactive = no such curve, though single readings can be large; an effect the other way counts as inactive or inconclusive. Potency is the fitted concentration of half-maximal effect.
SMILES,Sfp PPTase inh,BAZ2B inh,JMJD2A Tudor inh,HP1b chromo inh,G9a inh
Cc1nc2c(O)cccc2cc1CO,71µM*,-37%,4.5µM*,6%,10µM*
CCn1cc(Cl)c(C(=O)Nc2cccc(C(F)(F)F)c2)n1,29%,31%,50µM*,22%,52%
COC(=O)c1cc(OC)c(OC)cc1NC(=S)Nc1cccc(C(C)=O)c1,-16%,5%,22µM*,5%,10µM*
Cc1cccc2sc(N(Cc3cccnc3)C(=O)COc3ccccc3)nc12,x,-15%,-18%,10%,-1%[59 µM]
O=C(Nc1nccs1)c1ccccn1,79µM*,x,79µM*,41%,u
CC(=O)NNC(=S)Nc1cccc(F)c1,5%,0%,-4%,19%,13µM*
COc1ccc(NC(=O)CSCC(=O)Nc2nnc(CC(C)C)s2)cc1,x,2%,u,-15%,-18%
Cc1cccc(-c2nc(C)c(CCNC(=O)C(=O)Nc3c(C)cc(C)cc3C)s2)c1,x,3%,-4%,23%[57 µM],1%[59 µM]
c1csc(-c2cnc3ccccc3n2)c1,2%,32%,18%,31%,36%[59 µM]
CCOC(=O)CSc1cn2c(n1)CCC2,40µM*,6%,-24%,13%,10µM*
Cc1ccc2c(c1)C(=O)C(=O)N2CCCOc1ccccc1,21%,50µM*,56µM*,u,35µM*
COc1ccc(C2Nc3ccccc3C(=O)N2Cc2ccncc2)cc1COc1ccc(NC(C)=O)cc1 (stereo not given),x,x,79µM*,x,x
CC1(C)Cc2c(c(N3CCOCC3)nc3sc(C(N)=O)c(N)c23)CO1,14µM*,-32%,-10%,19%,4%[12.7 µM]
COc1ccccc1NC(=O)COC(=O)/C=C/c1ccc2c(c1)OCO2,79µM*,-5%,-10%,33%,1%[59 µM]
CC(=O)Nc1cccc(C(=O)Nc2ccc(S(=O)(=O)NC3=NCCCCC3)cc2)c1,x,4%,-15%,20%,19%[0.501 µM]
Cc1ccccc1Nc1nnc(SCC(=O)Nc2ccccc2[N+](=O)[O-])s1,4%,u,u,u,45µM*
CCOc1ccc2nc(SCC(=O)NCc3ccc(OC)c(OC)c3)[nH]c2c1,-1%,-12%,-24%,-14%,0%
O=C(NNS(=O)(=O)c1ccccc1Cl)C1COc2ccccc2O1 (stereo not given),x,x,-13%,33%,x
O=C(Nc1cc(S(=O)(=O)N2CCOCC2)ccc1O)c1ccc(S(=O)(=O)N2CCCCC2)cc1,x,x,-20%,28%,x
Cc1ccc(C(=O)C2CCN(CC(=O)Nc3ccc4c(c3)OCCO4)CC2)cc1,4%,-2%,-35%,-4%,-11%
O=C(Cn1cc(S(=O)(=O)Cc2ccccc2F)c2ccccc21)NCc1ccccc1,x,-2%,-17%,11%,2%[59 µM]
COc1ccccc1C(c1nnnn1CCc1ccccc1)N1CCN(c2ccccc2)CC1 (stereo not given),6%,-29%,-14%,-1%,u
CCOC(=O)C(=O)Cc1nc2ccccc2s1,2%,u,-29%,14%,50µM*
Cc1ccc(-c2nc3ccc(Cl)cn3c2Nc2ccc3c(c2)OCCO3)o1,x,-20%,-13%,13%,u
Cn1c(=O)c2c(-c3ccccc3F)c3c(nc2n(C)c1=O)-c1ccccc1C3O (stereo not given),13%,-3%,-11%,9%,10µM*
SMILES,Sfp PPTase inh,BAZ2B inh,JMJD2A Tudor inh,HP1b chromo inh,G9a inh
CCOC(=O)N1CCN(C(=O)CSc2nnc3[nH]c(=O)c(C)c(C)n23)CC1,x,-3%,-1%,35%,14µM*
CC(C)(C)OC(=O)C[C@H]1C/C=C\C[C@@H](CC(=O)N[C@H](CO)Cc2ccccc2)C(=O)NCCOC1=O,x,x,-5%,30%,x
COc1ccc(-c2nc(SCC(=O)N(CC(C)C)c3c(N)n(Cc4ccccc4)c(=O)[nH]c3=O)n[nH]2)cc1,x,12%,-21%,18%,8%[0.501 µM]
O=c1cc(CN2CCOCC2)c2cc(Cl)c(O)cc2o1,6%,u,15%,39%,-46%
C=CCNC(=O)/C(C#N)=C/c1c(N2CCCCCC2)nc2ccccn2c1=O,5%,-3%,-10%,16%,-8%
O=C(CN(c1cc(C(F)(F)F)ccc1Cl)S(=O)(=O)c1ccccc1)NCCc1ccccc1,x,0%,8%,22%,u
CC1=C(C(=O)N2CCN(c3cccc(C)c3C)CC2)C2(CCCCC2)OC1=O,x,79µM*,-20%,21%,5%[59 µM]
Cc1ccc2occ(CN3CCN(c4ccccc4)CC3)c(=O)c2c1,-10%,-30%,u,-9%,-5%[12.7 µM]
O=C(CCNS(=O)(=O)c1ccc2c(c1)CCN2C(=O)C1CC1)N1CCN(c2ccc(F)cc2)CC1,x,-8%,45µM*,5%[57 µM],6%[59 µM]
COc1ccc(OC)c(NS(=O)(=O)c2c(C)nc3sccn3c2=O)c1,13%,-9%,-24%,20%,11%
CN1C(=O)N(C)C2C1N(C)S(=O)(=O)N2C (stereo not given),29%,x,-8%,31%,22%[59 µM]
Cc1cccc(NC(=S)Nc2cccc(C)n2)n1,19%,28%,7%,54%,-1%
CCN1C(=O)/C(=C\C=C2/C=CC=CN2CC)SC1=S,u,22µM*,u,40µM*,10µM*
COc1cccc(CNCc2ccc(C(=O)O)cc2)c1OC,12%,-32%,4%,12%,-35%
Cc1nn(CCc2nc(-c3ccco3)cs2)c2[nH]c(=O)cc(C(F)(F)F)c12,u,u,79µM*,u,u
CC(=O)c1ccc(N2CCN(CN3C(=O)CC4(CCCC4)C3=O)CC2)c(F)c1,10%,1%,-15%,-18%,-2%
O=C(Nc1cccc(-c2ccc(N3CCOCC3)nn2)c1)c1ccccc1Cl,x,-5%,-5%,28%,-6%
COCCNC(=O)CCC(=O)NNc1nc2ccccc2c2nc(C)nn12,3%,4%,79µM*,33%,15%
O=C1NN(c2cccc(Br)c2)C(=O)/C1=C\c1ccc(N2CCOCC2)cc1,-2%,u,u,5%,79µM*
O=C(CC1C(=O)NCCN1Cc1cccc(F)c1)NCCCCCN1CCOCC1 (stereo not given),3%,-11%,-7%,31%,71µM*
Cc1cccc(NC(=O)CSc2nc(N)cc(N)n2)c1,15%,-1%,4%,24%,-8%[59 µM]
O=S(=O)(c1ccc2oc(=S)[nH]c2c1)N1CCCCC1,9%,-1%,-18%,14%,45µM*
C=CCn1c(N)c(C(=O)Nc2ccc(C)cc2)sc1=S,-2%,10%,-4%,25%,-4%
O=C(O)C1Nc2c(C(F)(F)F)ccc(Cl)c2C2C=CCC12 (stereo not given),u,u,-26%,-4%,10µM*
COc1cc(OC)c(NC(=O)c2sc3nc4n(c(=O)c3c2C)CCCC4)cc1Cl,x,-27%,-12%,45%,u
